# Screening results from PubChem.
# GDH-TPI counter-1: inhibits GDH-TPI coupling enzymes, artifact for Mtb FBA screen; GDH-TPI coupled enzyme counterscreen, NADH absorbance; inhibition, % at 4.8 µM; actives 1.2% (n = 360,000); in the data active = inhibition above about 30%
# DUSP3 inh: inhibitors of human VHR1 phosphatase (DUSP3); P51452; recombinant VHR phosphatase, pNPP absorbance; inhibition, % at 13.3 µM; actives 0.52% (n = 290,000); AID 1654; in the data active = inhibition above about 50%
# Target sequence (P51452 whole entry, looked up): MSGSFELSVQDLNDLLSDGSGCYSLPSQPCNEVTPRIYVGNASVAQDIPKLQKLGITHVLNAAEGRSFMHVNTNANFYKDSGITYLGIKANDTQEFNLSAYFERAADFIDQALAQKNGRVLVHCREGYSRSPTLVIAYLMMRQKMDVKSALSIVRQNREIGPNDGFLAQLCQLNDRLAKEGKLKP
# Mtb FBA inh: inhibits M. tuberculosis FBA enzyme; P9WQA3; purified M. tuberculosis FBA, fluorescence read-out; inhibition, % at 1 µM; actives 2.3% (n = 360,000); AID 588726
# Target sequence (P9WQA3 whole entry, looked up): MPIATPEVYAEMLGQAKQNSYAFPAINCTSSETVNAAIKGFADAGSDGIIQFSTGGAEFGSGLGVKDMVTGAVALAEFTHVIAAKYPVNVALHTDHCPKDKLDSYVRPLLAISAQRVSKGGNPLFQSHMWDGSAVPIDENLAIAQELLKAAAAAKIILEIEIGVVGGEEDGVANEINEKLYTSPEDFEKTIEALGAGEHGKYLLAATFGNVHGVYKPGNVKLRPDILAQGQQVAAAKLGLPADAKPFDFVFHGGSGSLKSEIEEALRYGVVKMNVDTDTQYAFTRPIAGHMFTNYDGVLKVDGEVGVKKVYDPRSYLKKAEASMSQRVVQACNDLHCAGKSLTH
# SARS 3CLpro inh: SARS-CoV 3CLpro protease inhibition; P0C6X7; recombinant SARS-CoV 3CLpro, quenched FRET peptide cleavage; inhibition, % at 6 µM; actives 0.14% (n = 290,000); AID 1706; in the data active = inhibition above about 12%
# CCHFV vOTU inh: CCHFV vOTU protease inhibition | AID 651958 | inhibition, % at 11.5 µM | Pep-AMC fluorescence | actives 0.55% (n = 370,000); in the data active = inhibition above about 30%
# RecA splice inh: blocks M. tuberculosis RecA intein splicing. cell-free RecA intein splicing, fluorescence. AID 2221. inhibition, % (test concentration not listed). actives 0.75% (n = 290,000); in the data active = inhibition above about 30%
# Mtb FBA inh conf: Mtb FBA inhibition, confirmed; purified M. tuberculosis FBA, fluorescence read-out; inhibition, % at 1 µM; actives 78% (n = 5,600); shares compounds with Mtb FBA inh
# GDH-TPI counter-2: GDH-TPI inhibition counter-screen for FBA inhibitors; shares compounds with Mtb FBA inh; GDH-TPI coupled enzyme counterscreen, fluorescence; inhibition, % at 1 µM; actives 81% (n = 5,600); in the data active = inhibition above about 10%
# GDH-TPI dose: inhibits GDH-TPI coupling enzymes in dose response | IC50, µM | GDH-TPI coupled enzyme assay, fluorescence, artifact counterscreen | shares compounds with Mtb FBA inh | actives 79% (n = 170); call rule not given here
# Numbers stand for hits; i = inactive; nt = no result shown; + = active, no number. Most compounds without a hit are left out; they make up all but 4.7% or so of the library. Cut-off read from the data, not from the text of the source, unless noted: active = inhibition above about 27%; inactive = the rest.
SMILES,GDH-TPI counter-1,DUSP3 inh,Mtb FBA inh,SARS 3CLpro inh,CCHFV vOTU inh,RecA splice inh,Mtb FBA inh conf,GDH-TPI counter-2,others
Cc1ccc(-n2nc3c(c2NC(=O)CC(C)C)CS(=O)(=O)C3)cc1,i,i,i,i,i,i,nt,nt,
Cc1ccc(C2OC34CCCCCC3C(C#N)(C(=N)O4)C2(C#N)C#N)cc1 (configuration not stated),i,i,70,i,i,i,119,102,
CSc1ncc(Cl)c(C(=O)NCc2ccc3c(c2)OCO3)n1,i,i,i,i,i,i,nt,nt,
O=C(NCCCN1CCOCC1)c1sc2cc(Cl)ccc2c1Cl,i,i,i,i,i,i,nt,nt,
CCN(CC(=O)Nc1ccc(NC(C)=O)cc1)C(=O)C1(c2ccc(Cl)cc2)CCC1,i,nt,i,nt,i,nt,nt,nt,
Fc1ccc2nc(Nc3nc4c(F)cc(F)cc4s3)sc2c1,i,i,i,i,i,i,nt,nt,
N=c1c(S(=O)(=O)c2ccc(Cl)cc2)cc2c(=O)n3ccccc3nc2n1CC1CCCO1 (configuration not stated),i,i,i,i,nt,i,nt,nt,
CCOC(=O)C1CCN(C(=O)c2cc3c(=O)n4cccc(C)c4nc3s2)CC1,i,i,100,i,i,i,+,166,
CC(=O)Nc1ccc(CCNC(=O)c2ccc3ccccc3c2O)cc1,i,nt,32,nt,i,nt,+,149,
CCCN(CCC)CCNC(=O)c1cc2c(=O)n(C)c3ccccc3c2n1C,i,i,30.5,i,i,i,i,i,
COc1ccc2oc(=O)c(C(=O)NCc3ccc(F)cc3)cc2c1,i,i,54,i,i,i,90,70,
CC1=NN(c2ccc(C)cc2)C(=O)/C1=C/c1ccc(-c2cc([N+](=O)[O-])ccc2O)o1,i,i,i,i,i,i,nt,nt,
CCN(CCCNC(=O)c1cc2c(-c3cccc(OC)c3)nn(C)c2s1)Cc1ccccc1,i,i,52.5,i,i,i,39.0,43.0,
Clc1cncc(Cl)c1NNc1c2ccccc2nc2ccccc12,i,i,39.5,i,i,i,81.4,65.6,
Cc1n[nH]c(=O)c2c(NC(=O)CSc3nc4ccccc4c(=O)n3C(C)C)oc(C)c12,i,i,i,i,i,i,nt,nt,
COc1ccc(-c2oc3ccccc3c2C(=O)Oc2ccccc2)cc1,i,i,90.5,i,i,i,28.8,26.6,
CC[C@]12c3[nH]c4cc(-c5ccco5)ccc4c3CCN1C(=O)[C@@H](CC(=O)NCCc1ccccn1)C[C@@H]2C(=O)N1CCN(C(=O)C2CC2)CC1,i,nt,30,nt,i,nt,47,33,
COc1ccccc1CNC(=O)c1cc(S(=O)(=O)N2CCCCC2)c[nH]1,i,i,i,i,i,i,nt,nt,
CCCCNc1ccccc1C(=O)OCC(=O)Nc1ccc(S(N)(=O)=O)cc1,i,i,48.1,i,i,i,33.7,22.7,
CCOC(=O)N1CCN(C(=O)COC(=O)c2oc3ccc(OC)cc3c2C)CC1,i,i,48,i,i,i,+,+,
Cc1cc(N2CCN(CC(C)(C)O)C[C@H]2C)ccc1N1CCN(CC(C)(C)O)[C@H](C)C1,nt,nt,nt,nt,i,nt,nt,nt,
COc1ccc2oc(C(=O)OC(C)C(=O)N3C(C)CCCC3C)c(C)c2c1 (configuration not stated),i,nt,62,nt,i,nt,51,31,
Cc1ccc(OCc2nnc(SCC(=O)Nc3ccc(S(=O)(=O)Nc4cc(C)nc(C)n4)cc3)n2Cc2ccco2)cc1,nt,nt,nt,nt,i,nt,nt,nt,
C[C@]12c3[nH]c4cc(-c5ccco5)ccc4c3CCN1C(=O)[C@@H](CC(=O)NCCc1ccccn1)C[C@@H]2C(=O)N1CCCCC1,i,nt,43,nt,i,nt,68,47,
COc1cccc2c1cc1c(=O)n(CC(=O)N3CCCC3)nc(C)n12,i,nt,80,nt,i,nt,i,i,
SMILES,GDH-TPI counter-1,DUSP3 inh,Mtb FBA inh,SARS 3CLpro inh,CCHFV vOTU inh,RecA splice inh,Mtb FBA inh conf,GDH-TPI counter-2,others
CCN(CC)C(=O)c1ccc2nc([C@@H]3O[C@H](CO)[C@H](O)[C@H](O)[C@H]3O)[nH]c2c1,i,nt,i,nt,i,nt,nt,nt,
CCOC(=O)N1CCC(N2CCCC(C(=O)c3cc(C)c(OC)c(C)c3)C2)CC1 (configuration not stated),i,i,i,i,i,i,nt,nt,
Cc1cc(O)cc(=O)n1-c1ccc(Cl)c(C(F)(F)F)c1,nt,nt,nt,nt,i,nt,nt,nt,
FC(F)(F)c1nc2ccccc2n2c(-c3ccc(Cl)cc3)nnc12,i,i,61,i,i,i,i,i,
Fc1ccc2nc(Nc3nc4cc5c(cc4s3)OCCO5)sc2c1,i,i,59,i,i,i,75,63,
CCCCN=C(N)NC(=O)c1ccccc1,nt,nt,nt,nt,i,nt,nt,nt,
N#Cc1cccc(NC(=O)CN2CCN(Cc3ccccc3)CC2)c1,i,i,i,i,i,nt,nt,nt,
CN(C)C(=O)c1cccc(-c2cccc3nccn23)c1,i,nt,41,nt,i,nt,88,58,
COCCCNc1nc2ccccc2nc1NS(=O)(=O)c1ccc(OC)cc1,i,i,30,i,i,i,71,65,
O=C1/C(=C/c2ccco2)SC(=S)N1CCC(=O)N1CCCCC1CCO (configuration not stated),i,i,i,i,i,i,nt,nt,
O=C(c1ccc([N+](=O)[O-])cc1)N1CCN(c2cccc3[nH]ccc23)CC1,i,i,i,i,i,i,nt,nt,
Cc1cc(NS(=O)(=O)c2ccc(NC(=O)CSc3nnc(-c4cccnc4)n3-c3ccccc3)cc2)nc(C)n1,nt,nt,nt,nt,i,nt,nt,nt,
NC(=O)COc1ccc(NS(=O)(=O)Cc2ccccc2)cc1,i,i,i,i,i,i,nt,nt,
Cc1ccccc1CN1CCN(C(=O)[C@H]2O[C@@H](n3cnc4c(N)ncnc43)[C@H](O)[C@@H]2O)CC1,nt,nt,i,nt,i,nt,nt,nt,
CS(=O)(=O)Nc1ccccc1-c1cccc2nccn12,i,nt,39.6,nt,i,nt,57.8,39.0,
Cc1c(C(=O)N2CCCCC2)c(S(=O)(=O)N(C)Cc2ccco2)c(C)n1C,i,i,i,i,i,i,nt,nt,
Cc1cc(=O)oc2cc(OCC(=O)N3c4ccccc4NC(=O)C3(C)C)ccc12,i,nt,34,nt,i,nt,107,87,
O=S(=O)(c1ccc(F)cc1)N1CN2CCN(C2)C1,i,i,30,i,i,i,i,i,
COc1ccccc1CNc1nc(-c2ccccc2CO)c2sccc2n1,i,nt,51,nt,i,nt,130,90,
CC(=O)C[C@@H](O)CC(=O)[C@@H]1OC(=O)[C@H](C)CCCCc2ccccc21,i,nt,i,nt,i,nt,nt,nt,
COc1cc(C=NNc2ccccc2)ccc1OC(=O)c1ccccc1,i,nt,i,nt,i,nt,nt,nt,
Cc1ccccc1N(C)C(=O)Cn1nnc(-c2ccccc2F)n1,nt,nt,nt,nt,i,nt,nt,nt,
Nc1ncnc2nc(-c3ccccc3)[nH]c12,i,nt,69,nt,i,nt,i,i,
COc1ccc2c(C)cc(=O)oc2c1,i,nt,54.7,nt,i,nt,90.9,61.1,
Cc1ccc(-c2nc(C#N)c(N3CCC(C)CC3)o2)cc1,i,i,67,i,i,i,61,58,
Cc1cccn2c(=O)c(C=Nc3ccccc3)c(NCCO)nc12,i,i,39,i,i,i,i,i,
Fc1ccc2nc(Nc3nc4cc5c(cc4s3)OCO5)sc2c1,i,i,38,i,i,i,56,52,
